# In PubChem BioAssay AID686978 (National Center for Advancing Translational Sciences (NCATS), 2013):
# Among all 420,000 compounds or so, about 64,000 (15%) were called active. Another 27% or so got no clear call; they are omitted. The call rests on the fitted dose curve; in most records, active means well fitted inhibition curve with a large enough effect; inconclusive means small, poorly fitted or top-dose-only effect; inactive means flat fitted curve, though single readings scatter. Only a sample is shown. Entries that show only a call come without a potency.
# Assay: qHTS for Inhibitors of human tyrosyl-DNA phosphodiesterase 1 (TDP1): qHTS in cells in absence of CPT; further: nearly all actives have a fitted effect of over 55% in size
# Conditions: DT40 Tdp1-/- hTDP1 cells, no CPT, ATP luminescence, 48 h; activity change, negative = growth inhibition: at 46.2 µM (top of the series)
# Summary of the method: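 Growth kinetics read by CellTiter-Glo luminescence after ≥48 hr at 37 °C. Cells: DT40 Tdp1-/- stably carrying human TDP1, 400 per well, compound exposure in the absence of CPT (DMSO vehicle).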
# Potency means the concentration at half of the fitted maximal effect.
row,Compound,Potency
1,CCc1c(C)c2ccc(OC3CCCCC3=O)cc2oc1=O (configuration not stated),inactive
2,COc1ccc(C(=O)CSc2n[nH]c(N)n2)cc1,inactive
3,CCCCCN(C(=O)CCC(=O)OCC(=O)NC1CCC(C)CC1)c1c(N)n(CCCC)c(=O)[nH]c1=O (configuration not stated),inactive
4,COc1ccc(OC)c(/C=N/NC(=O)CSc2nnc(C)n2-c2ccccc2)c1,inactive
5,Cc1ccc(C(=O)NCC(=O)OCC(=O)Nc2cccc(S(=O)(=O)N3CCCC3)c2)cc1C,inactive
6,CC(Oc1cccc(Cl)c1)C(=O)NC1CC(C)(C)NC(C)(C)C1 (configuration not stated),inactive
7,COc1ccc(C2NC(=O)N(C)C3=C2C(=O)N(c2ccc(C(=O)O)cc2)C3)cc1 (configuration not stated),inactive
8,Cc1ccc2c(cnn2C(=O)CCC(=O)NC2CCCC2)c1,inactive
9,CCc1ccc(-c2nn(-c3ccccc3C)cc2C(=O)N2CCN(C3CCS(=O)(=O)C3)CC2)cc1 (configuration not stated),inactive
10,CCCNC(=O)C1(C)CCN(C(=O)c2cc(F)ccc2C)C1 (configuration not stated),inactive
11,COC(=O)c1sccc1N/N=C(\C)c1ccc(F)c(Cl)c1,inactive
12,COc1ccnc(Oc2ccccc2)n1,inactive
13,COc1ccccc1CCCNC(=O)C1CCC(=O)N(CCN2CCOCC2)C1 (configuration not stated),inactive
14,Cc1ccc(NC(=O)Cn2sc3ccccc3c2=O)cc1,4.61 µM (active)
15,Nc1cc(=O)c2[nH]cnc2[nH]1,inactive
16,C=CCn1c(-c2sc(-c3ccccc3)nc2C)n[nH]c1=S,23.1 µM (active)
17,Cc1nnsc1C(=O)Nc1cccc(Cl)c1C,inactive
18,O=C(Nc1ccccc1)c1ccccc1OCc1ccccc1,inactive
19,CCOC(=O)c1ccccc1CN1C(=O)c2ccccc2S1(=O)=O,inactive
20,COc1cccc(CN2C(=O)CCC2(C)C(=O)NC2CCCCCC2)c1 (configuration not stated),inactive
21,CC(=O)OCCOCn1cnn2c(=O)c(Br)c(C)nc12,inactive
22,Cc1cc(Br)ccc1NC(=O)C1CCCO1 (configuration not stated),inactive
23,CCCn1c2ccccc2c2cnn(CC(=O)NCCCN3CCCCC3CC)c(=O)c21 (configuration not stated),inactive

row,Compound,Potency
1,Cc1ccc(NC(=O)Nc2nnc(-c3ccncc3)s2)cc1,11.6 µM (active)
2,COc1ccccc1/C=N/N1CCN(Cc2ccccc2Cl)CC1,inactive
3,COc1ccc(-c2nonc2NC(=O)c2oc3ccc(F)cc3c2C)cc1OC,inactive
4,O=c1ccn([C@@H]2O[C@H](COP(=O)(O)OP(=O)(O)OP(=O)(O)O)[C@@H](O)[C@H]2O)c(=O)[nH]1,inactive
5,CCOC(=O)c1ccc(NC(=O)c2csc3c2CCCCC3)cc1,14.6 µM (active)
6,O=C(Nc1cccc2cccnc12)c1cccc(N2C(=O)CCC2=O)c1,inactive
7,CCC(C)N(C(=O)CSc1ncnc2c1cnn2-c1ccccc1)C1CCS(=O)(=O)C1 (configuration not stated),inactive
8,Brc1ccc(-c2nnc(-c3ccccc3)o2)o1,inactive
9,FCOC(C(F)(F)F)C(F)(F)F,inactive
10,COCCCN1C(=O)c2ccc(C(=O)OCC(=O)NCc3ccccc3OC)cc2C1=O,inactive
11,CCCCC12CN3CC(C)(CN(C1)C3c1ccc(O)c(OC)c1)C2=O (configuration not stated),inactive
12,COc1cc(Cl)c(NC(=O)C(NS(=O)(=O)c2cccs2)C(C)C)c(OC)c1 (configuration not stated),inactive
13,Cc1nc(N2CCOCC2)c2c(C)c(C(=O)Nc3ccc(C(F)(F)F)cc3)sc2n1,18.4 µM (active)
14,COC(=O)c1ccccc1NC(=O)CSc1nc2c(c(=O)[nH]1)CCC2,inactive
15,CC(C)Cn1c(=O)c2ccccc2n2c(-c3cccc(Cl)c3)nnc12,25.9 µM (active)
16,COCCn1c(SCC(=O)Nc2cc(Cl)ccc2OC)nc2c(c1=O)SC(C)C2 (configuration not stated),20.6 µM (active)
17,CC(=O)Oc1c2c(c3c(c1CC=C(C)C)O[C@@]14C(=CC5CC1C(C)(C)OC4(C/C=C(\C)C(=O)O)C5=O)C3=O)OC(C)(CCC=C(C)C)C=C2 (some centres not stated),1.3 µM (active)
18,Cc1cc(C)cc(OCc2nnc(SCC(=O)Nc3ccccc3)o2)c1,inactive
19,CCCN(C(=O)Cn1cc(S(=O)(=O)N2CCN(c3ccccc3F)CC2)c2ccccc2c1=O)c1cccc(C)c1,18.4 µM (active)
20,Cc1cc(C)cc(NC(=O)Cn2cnc3c(nnn3Cc3ccc(F)cc3)c2=O)c1,inactive
21,COC(=O)C1=CN(Cc2ccc(OC)cc2)C=C(C(=O)OC)C1c1ccc(O)c(OC)c1,inactive
22,COCCCn1c(SCC(=O)Nc2oc(C)c3c(C)n[nH]c(=O)c23)nc2sc3c(c2c1=O)CCC3,inactive
23,COC(=O)c1cc2nc(-c3ccccc3)cc(C(F)(F)F)n2n1,inactive

row,Compound,Potency
1,COc1ccccc1N(C)S(=O)(=O)c1ccc(C(=O)NC2CCCCCC2)cc1,23.1 µM (active)
2,COc1ccc(Cl)cc1C(=O)NNC(=S)NC(=O)/C=C/c1ccco1,23.1 µM (active)
3,COc1cccc(C(=O)Nc2nnc(S(=O)(=O)N(C)c3ccccc3)s2)c1,inactive
4,O=C(O)CCCCCCCCc1cn(CN2C(=O)c3ccccc3C2=O)nn1,inactive
5,CSc1ccccc1OCc1cc(C(=O)N2C[C@H]3CC[C@H]2C3)no1,inactive
6,C[C@@H]1NC(=O)[C@@]2(C)[C@@H](c3ccccc3)[C@H]3COc4ccccc4[C@@H]3N2C1=O,inactive
7,CN(CCc1ccccn1)C(=O)c1ccc(OC2CCN(Cc3ccccn3)CC2)cc1,inactive
8,CC(C)(C)c1ccc(/C=C2\Oc3c(ccc(O)c3CN3CCN(CCO)CC3)C2=O)cc1,inactive
9,CC1OC2C(OC1C)N(S(C)(=O)=O)CCN2S(C)(=O)=O (configuration not stated),inactive
10,O=C(CN1CCN(c2ccccn2)CC1)NC1CCCCC1,inactive
11,Cc1ccc(S(=O)(=O)N2CCC3(CC2)OCCO3)c(C)c1,inactive
12,CCOC(=O)Nc1sc(C(=O)N(C)C)c(C)c1C(=O)OCC,inactive
13,CCOC(=O)C1CCCN(S(=O)(=O)c2ccc(-n3cnnn3)c(C)c2)C1 (configuration not stated),inactive
14,O=C1N[C@H](Cc2c[nH]c3ccccc23)COC(=O)[C@H](Cc2ccc(F)cc2)C/C=C\C[C@H]1CC(=O)N(CCO)Cc1ccccc1,16.4 µM (active)
15,CC1CCCCN1CC(=O)N1CCCc2c1c(=O)oc1ccc(OCc3ccccc3)cc21 (configuration not stated),4.61 µM (active)
16,Cc1cc(C)cc(N(CC(=O)Nc2c(C)n(C)n(-c3ccccc3)c2=O)S(C)(=O)=O)c1,inactive
17,COc1ccccc1OCC(=O)O/N=C(\N)c1ccccn1,inactive
18,COC(=O)CCC(=O)N1CCCC(CO)(Cc2ccccc2)C1 (configuration not stated),inactive
19,Brc1ccc(-c2nn[nH]n2)cc1,inactive
20,CC(=O)OCC(COC(C)=O)OC(C)=O,inactive
21,CC(O)c1ccc(OCCN(C)c2ccccn2)cc1 (configuration not stated),inactive
